This is an account of results in PubChem BioAssay (NCI).

Compounds without any hit were thinned out: in the full panel of roughly 83,000, 20% have a hit.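 Negative percent growth values reflect cell death: -40 means 40% of the cells present at the start died, and -100 means all died.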 A number with no mark means an inactive call. Calls of active or inactive are those of the source.

In this test the test system is HOP-62 NSCLC. The experiment in a line: NCI-60 one-dose screen, 48 h (100 = growth as untreated, 0 = no growth, -100 = all killed). The note with it: 10 µM unless noted. Here is the method: Growth inhibition of the HOP-62 human Non-Small Cell Lung tumor cell line is measured as a screen for anti-cancer activity. Cells are grown in 96 well plates and exposed to the test compound for 48 hours. Compounds are tested at a single concentration, which is 10^-5 M for most compounds. The reported endpoint is percent growth (GI% or GIPRCNT), where numbers from 0 - 100% represent growth inhibition, and numbers from -100% - 0 represent cell death. For example, a value of 40 represents 60% growth inhibition. A value of 0 means no net growth occurred over the course of the experiment. A value of -40 indicates 40% of cells at the beginning of the experiment died by the end of the experiment. A value of -100 means all cells are dead at the end of the experiment.
NCI-60 Human Tumor Cell Lines Screen was performed using the standard one-dose NCI protocol, which is described in more detail at https://dtp.cancer.gov/discovery_development/nci-60/default.htm.
Compounds with GIPRCNT values below 10 were considered active. Activity score was based on GIPRCNT using the following formula: […]
Score is 0 for GIPRCNT values of 100 or above, 50 for GIPRCNT values of 0, and 100 for GIPRCNT values of -100.
As for `CC(NC(=O)c1ccccc1)C(=O)Nc1ccccc1` (stereo not given), the growth was 103%.

In the case of `O=C(Cc1ccc([N+](=O)[O-])cc1)Oc1ccccc1`, the growth is 102%.

In the case of `N=C(N)c1ccc(-c2ccc(-c3cccs3)s2)cc1F`, the growth is -96.2% (active).

As for `COc1ccc(-n2c(COc3ccc(F)cc3)n[nH]c2=S)cc1`, the growth is 105%.

For `C#CCNc1nc(NCCNC(=O)CCl)nc(N(C)CCCCc2ccccc2)n1`, the growth was 94.3%.

Consider `CCN1C(=O)N(CC)C2C1N=C(SC)N2/N=C/C=C/c1ccccc1OC` (stereo not given), for which the growth is 25.2%.

For `O=c1nc(-c2ccccc2)c2cc(-c3ccc(N4CCOCC4)cc3)ccc2[nH]1`, the growth is 73.7%.

Consider `CC(C)(C)[Si](C)(C)OC1[C@@H](CNC(N)=O)O[C@@H](n2cnc3c(NC(=O)Nc4ccccc4)ncnc32)[C@H]1O[Si](C)(C)C(C)(C)C` (stereo not given in full), for which the growth is 78.1%.

For `CCC1=CC2CN(C1)Cc1c([nH]c3ccccc13)[C@@](C(=O)OC)(c1cc3c(cc1OC)N(C)[C@H]1[C@@](O)(C(=O)OC)[C@H](OC(C)=O)[C@]4(CC)C=CCN5CC[C@]31[C@@H]54)C2` (stereo not given in full), the growth was 19.8%.

Regarding `COc1cc(C2CC(c3ccc(C)cc3)=NN2C=O)ccc1Oc1ccnc2cc(Cl)ccc12` (stereo not given), the growth was 3.38% (active).

Consider `C=C(C)[C@@H]1CC[C@]2(C(=O)O)CC[C@]3(C)[C@H](CC[C@@H]4[C@@]5(C)C[C@@H](CC#Cc6ccc(C(C)=O)s6)[C@H](O)C(C)(C)[C@@H]5CC[C@]43C)[C@@H]12`, for which the growth was 50%.

Turning to `COc1ccc(CNc2c3ccccc3nc3ccc(OC)cc23)cc1`, the growth is 34.1%.

For `CC1CCCN(CCCCOc2ccc(-c3ccc(C#N)cc3)cc2)C1` (stereo not given), the growth was 97.7%.

On to `C=C1C(=O)O[C@H]2[C@H]1CC/C(COC(=O)NCc1[nH]nc3ccccc13)=C\CC[C@@]1(C)O[C@@H]21`, for which the growth was 48.6%.

As for `C/C(=N\Nc1ccc([N+](=O)[O-])cn1)c1ccc(N)cc1`, the growth is 109%.

Take `COc1cc(CN(CCC(O)N2CCCC2=O)Cc2ccc3c(c2)OCO3)cc(OC)c1OC` (stereo not given): the growth was 103%.

As for `CCN(CC)CCNC(=O)n1cc(-c2ccncc2)c(-c2ccc(Cl)c(OC)c2)n1`, the growth is 66.8%.

Regarding `CC(C)(C)c1cc(C[P+](c2ccccc2)(c2ccccc2)c2ccccc2)cc(C(C)(C)C)c1O`, the growth was 8.73% (active).

Turning to `CCOC(=O)C1=C(C(=O)OCC)N(c2cc(OC)c(OC)c(OC)c2)C(N)=C(C#N)C1c1cc(=O)[nH]c2ccccc12` (stereo not given), the growth is 92.4%.

Consider `CCSc1cnnc2ccccc12`, for which the growth is 104%.

Regarding `CC(C)(C)c1nn(-c2ccccc2)c2c1C(=O)CSC(c1ccccc1Cl)N2` (stereo not given), the growth is 27.6%.

Turning to `Cc1ccc(NC(=O)c2sc3nc4c(cc3c2N)C(=O)CCC4)cc1Cl`, the growth was 110%.

Turning to `c1ccc(CCn2cccc2)nc1`, the growth was 98%.

On to `CC(=O)Nc1ccc(/C=N/N2CCCCCC2)cc1`, for which the growth was 95.2%.

With `COc1cccc(NC(=O)OC(C)C)c1`, the growth is 103%.

With `CC(C)c1ccc(-c2cnc3nonc3n2)cc1`, the growth was 57.7%.

With `CCCCCc1c(C)[nH]c(/C=C2\N=C(c3ccc[nH]3)C=C2Oc2ccc(OC)cc2)c1C`, the growth is -54.5% [100 µM] (active).

As to `CCOC(=O)Cc1cc(Br)c(OCc2ccccc2)c(Br)c1`, the growth was 96.4%.

Turning to `COc1cccc(C2C(C#N)=C(N)Oc3cc4c(cc32)OCO4)c1` (stereo not given), the growth is 22.7%.

On to `C[C@H](NC(=O)c1snnc1C1CC1)c1c(F)cccc1Cl`, for which the growth is 107%.

Turning to `COc1ccc2c(c1)C1=NN(C(=O)CO)[C@H](c3ccc(OC(F)(F)F)cc3)[C@@H]1CC2`, the growth is 97.4%.

Take `Cc1c(C(N)=O)sc2ncn(CC(=O)NN=C3CCCCC3)c(=O)c12`: the growth is 104%.

Regarding `O=C1C(Cl)=C(Nc2cccc3ccccc23)C(=O)c2ccccc21`, the growth was 84.9%.

Regarding `CCOC(=O)c1ccc(NC(=O)CSC(N)=O)cc1`, the growth was 113%.

Consider `O/N=C/c1ccncc1`, for which the growth was 104%.

With `COc1ccc(C2c3cccn3-c3ccccc3N2C(C)=O)cc1` (stereo not given), the growth was 88.8%.

In the case of `C[C@@H]1CC2C3CCC4=CC(=O)C=C[C@]4(C)[C@@]3(Cl)[C@@H](O)C[C@]2(C)[C@@]1(OC(=O)c1ccco1)C(=O)CCl` (stereo not given in full), the growth was 94.4%.

As to `COc1ccc(Nc2nc(N)nc3c(=O)[nH]ccc23)cc1`, the growth was 111%.

For the compound `C=C[C@H]1CCC/C=C/[C@@H]2C[C@H](O)C[C@H]2[C@H](O)/C=C/C(=O)O1`, the growth was 33.3%.

On to `COc1ccc(-c2cc(-c3cn(-c4cccc(Cl)c4)nc3-c3ccc(OC)cc3)[nH]c(=S)n2)cc1`, for which the growth is 99.1%.
